# Measured values taken from PubChem BioAssay (NCATS).
# Inconclusive results are not listed. Where a call stands in place of a potency, no number is given. Calls of active or inactive are those of the source. Unless noted, the call rests on the fitted dose curve; in most records, active means well fitted curve in the direction sought with a large enough effect; inconclusive means small, poorly fitted or top-dose-only effect, or another doubt; inactive means no such curve, though single readings can be large; an effect the other way counts as inactive or inconclusive.
# How the values were obtained:
# [1] = qHTS assay for measurement of the activity of small molecule inhibitors on Zika virus induced Caspase-3 activity in human iPSC derived neural progenitor cells (hNPCs) (AID 1224857); further: nearly all actives have a fitted effect of over 65% in size
# Method in brief: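 After overnight (16–20 h) culture at 350 cells/well, hNPCs get compound, then ZIKV 2 FFU/cell one hour later. Six hours on, Caspase-Glo 3/7 is added and luminescence measured.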
# [2] = qHTS assay for measurement of the activity of small molecule inhibitors on Zika virus induced Caspase-3 activity in human astrocytoma cells (AID 1224859)
# Method in brief: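 Inhibition of Zika-induced caspase-3/7 activity: SNB-19 cells, 1 h compound pretreatment, ZIKV 2 FFU/cell for 6 h at 37 C, Caspase-Glo luminescence read-out.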
# [3] = P-glycoprotein substrates identified in KB-8-5-11 adenocarcinoma cell line, qHTS therapeutic library screen (AID 1346987); further: nearly all actives have a fitted effect of over 65% in size; further: potency means the concentration at half of the fitted maximal effect
# Method in brief: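 Steps: plate 500 KB-8-5-11 cells/well in DMEM + 10% FCS (colchicine removed); pin compounds in dose-response; incubate 72 h, 37 degree C, 5% CO2; add CellTiter-Glo, 5 min; read luminescence.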
# [4] = target: Atrial natriuretic peptide receptor 1 (Homo sapiens) (UniProt P16066); assay: Natriuretic polypeptide receptor (hNpr1) antagonism - Pilot screen (AID 1347049; calls by dose curve;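 further: agonist-evoked cGMP luminescence read 20 min after hNppA addition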)
# Chain of Atrial natriuretic peptide receptor 1 (Homo sapiens) (P16066 whole entry, looked up): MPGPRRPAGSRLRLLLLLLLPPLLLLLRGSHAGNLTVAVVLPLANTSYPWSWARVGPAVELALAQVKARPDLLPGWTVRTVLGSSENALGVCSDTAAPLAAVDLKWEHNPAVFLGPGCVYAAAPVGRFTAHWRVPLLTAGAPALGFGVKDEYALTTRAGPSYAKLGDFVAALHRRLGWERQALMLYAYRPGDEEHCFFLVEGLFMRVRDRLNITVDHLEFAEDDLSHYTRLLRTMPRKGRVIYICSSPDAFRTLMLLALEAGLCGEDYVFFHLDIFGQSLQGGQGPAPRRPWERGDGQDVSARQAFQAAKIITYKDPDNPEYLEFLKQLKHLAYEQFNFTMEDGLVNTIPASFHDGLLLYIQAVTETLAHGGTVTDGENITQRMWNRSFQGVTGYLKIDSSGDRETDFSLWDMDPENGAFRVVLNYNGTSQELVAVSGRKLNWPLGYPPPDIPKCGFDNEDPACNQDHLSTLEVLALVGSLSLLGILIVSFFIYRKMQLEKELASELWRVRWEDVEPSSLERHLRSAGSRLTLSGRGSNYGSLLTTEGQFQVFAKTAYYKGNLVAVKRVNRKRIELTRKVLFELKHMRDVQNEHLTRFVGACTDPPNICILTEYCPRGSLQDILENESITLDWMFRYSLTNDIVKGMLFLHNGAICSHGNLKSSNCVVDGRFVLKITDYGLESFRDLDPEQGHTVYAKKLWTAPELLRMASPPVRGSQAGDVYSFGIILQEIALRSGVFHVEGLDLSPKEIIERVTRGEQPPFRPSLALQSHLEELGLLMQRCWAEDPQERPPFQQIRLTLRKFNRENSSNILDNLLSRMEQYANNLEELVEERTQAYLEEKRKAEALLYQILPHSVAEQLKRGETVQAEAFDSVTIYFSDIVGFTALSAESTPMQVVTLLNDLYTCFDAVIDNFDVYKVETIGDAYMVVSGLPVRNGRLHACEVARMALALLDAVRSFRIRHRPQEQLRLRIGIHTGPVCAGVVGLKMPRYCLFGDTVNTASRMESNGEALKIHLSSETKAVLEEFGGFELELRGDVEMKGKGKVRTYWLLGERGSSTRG
# Method in brief: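 HEK293 cells co-expressing hNpr1 and the GloSensor pGS-40F cGMP luciferase sensor were preloaded with 2% GloSensor reagent for 2 h. Compounds were added for 30 min at room temperature, then cells were stimulated with 0.1 nM hNppA for 20 min before luminescence readout.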
# [5] = target: Atrial natriuretic peptide receptor 2 (Homo sapiens) (UniProt P20594); assay: Natriuretic polypeptide receptor (hNpr2) antagonism - Pilot subtype selectivity assay (AID 1347050; calls by dose curve; further: potency means the concentration at half of the fitted maximal effect)
# Chain of Atrial natriuretic peptide receptor 2 (Homo sapiens) (P20594 whole entry, looked up): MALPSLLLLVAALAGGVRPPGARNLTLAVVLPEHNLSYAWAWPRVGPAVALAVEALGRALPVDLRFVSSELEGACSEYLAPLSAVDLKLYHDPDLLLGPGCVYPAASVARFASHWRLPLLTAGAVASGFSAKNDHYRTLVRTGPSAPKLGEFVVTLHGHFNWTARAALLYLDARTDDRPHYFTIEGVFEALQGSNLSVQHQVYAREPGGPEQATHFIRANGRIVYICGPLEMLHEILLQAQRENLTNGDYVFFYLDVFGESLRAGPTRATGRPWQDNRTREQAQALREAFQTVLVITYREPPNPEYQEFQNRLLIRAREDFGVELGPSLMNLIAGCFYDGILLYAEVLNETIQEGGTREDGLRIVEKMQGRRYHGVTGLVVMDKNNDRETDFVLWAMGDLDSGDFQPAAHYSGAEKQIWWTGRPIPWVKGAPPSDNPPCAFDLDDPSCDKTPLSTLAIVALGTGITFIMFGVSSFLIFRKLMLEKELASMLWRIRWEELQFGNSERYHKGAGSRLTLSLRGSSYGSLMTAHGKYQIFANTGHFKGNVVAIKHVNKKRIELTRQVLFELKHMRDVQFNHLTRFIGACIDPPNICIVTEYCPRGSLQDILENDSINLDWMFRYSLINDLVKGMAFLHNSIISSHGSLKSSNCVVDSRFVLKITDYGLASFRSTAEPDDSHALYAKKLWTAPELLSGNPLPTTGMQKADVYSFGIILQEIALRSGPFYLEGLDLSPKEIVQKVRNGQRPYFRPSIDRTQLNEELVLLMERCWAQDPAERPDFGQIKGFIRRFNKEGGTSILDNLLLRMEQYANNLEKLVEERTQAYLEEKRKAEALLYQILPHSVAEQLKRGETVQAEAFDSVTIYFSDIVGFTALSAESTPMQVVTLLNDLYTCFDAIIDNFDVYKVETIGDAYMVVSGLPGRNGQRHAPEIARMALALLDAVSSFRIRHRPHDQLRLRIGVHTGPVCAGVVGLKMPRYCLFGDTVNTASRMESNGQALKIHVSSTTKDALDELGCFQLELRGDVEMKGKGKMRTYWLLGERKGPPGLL
# Method in brief: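 cGMP-sensor HEK293/hNpr2 cells; 2% GloSensor reagent 2 h RT; compounds 30 min; baseline luminescence read; 1 nM hNppC agonist 20 min RT; final luminescence read by CCD camera. Antagonism = reduced post-agonist signal.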
# [6] = NS1 protein of Zika virus - qHTS assay to identify small molecule inhibitors in human HEK 293 cells (AID 1347053); further: nearly all actives have a fitted effect of over 55% in size
# Method in brief: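 Inhibition of NS1 expression was scored in HEK 293 cells given compound 1 h ahead of MR766 virus (MOI = 0.5). Following 24 h at 37 C, two anti-NS1 antibodies generated a TR-FRET signal, scaled between uninfected and infected controls.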
# [7] = target: T1, Tyrosine-protein phosphatase non-receptor type substrate 1 (Homo sapiens) + Leukocyte surface antigen CD47 (Homo sapiens) (UniProt P78324+Q08722); assay: CD47-SIRPalpha protein protein interaction - LANCE assay qHTS validation (AID 1347057; active means well fitted curve in the direction sought with a large enough effect in the signal ratio, with a control signal flat, not every such curve was filed as active; the % refers to the signal ratio)
# T1 sequence (P78324 whole entry, looked up): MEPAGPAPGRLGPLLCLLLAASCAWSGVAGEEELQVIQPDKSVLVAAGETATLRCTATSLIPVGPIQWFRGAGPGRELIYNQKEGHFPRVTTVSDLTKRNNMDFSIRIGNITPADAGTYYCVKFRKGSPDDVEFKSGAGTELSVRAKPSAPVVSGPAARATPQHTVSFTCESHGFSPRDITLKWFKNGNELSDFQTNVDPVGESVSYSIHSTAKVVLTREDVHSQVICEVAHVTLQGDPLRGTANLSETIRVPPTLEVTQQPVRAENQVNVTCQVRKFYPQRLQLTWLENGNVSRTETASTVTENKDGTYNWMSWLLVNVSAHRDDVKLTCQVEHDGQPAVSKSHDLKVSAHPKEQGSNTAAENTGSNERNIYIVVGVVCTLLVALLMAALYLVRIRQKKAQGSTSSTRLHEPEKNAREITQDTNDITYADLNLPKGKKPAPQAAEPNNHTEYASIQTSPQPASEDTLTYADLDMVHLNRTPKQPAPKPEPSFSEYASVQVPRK
# T1 sequence (Q08722 whole entry, looked up): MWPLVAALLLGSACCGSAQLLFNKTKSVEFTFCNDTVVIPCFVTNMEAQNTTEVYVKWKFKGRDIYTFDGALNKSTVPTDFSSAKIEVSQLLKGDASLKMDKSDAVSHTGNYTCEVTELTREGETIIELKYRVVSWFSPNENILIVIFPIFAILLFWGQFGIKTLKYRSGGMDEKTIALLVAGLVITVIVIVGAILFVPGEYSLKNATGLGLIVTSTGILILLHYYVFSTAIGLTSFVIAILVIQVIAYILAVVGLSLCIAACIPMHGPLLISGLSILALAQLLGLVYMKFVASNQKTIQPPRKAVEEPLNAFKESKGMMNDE
# Method in brief: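 First, His-tagged CD47 and Eu-labelled anti-His antibody met the compound for 30 min; next, site-specifically biotinylated SIRPalpha was added for 30 min; finally streptavidin-APC was added before reading the TR-FRET ratio.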
# [8] = Natriuretic polypeptide receptor (hNpr1) antagonism - Pilot counterscreen GloSensor control cell line (AID 1347045; calls by dose curve)
# Method in brief: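 Luminescence was read before and 20 min after adding 50 uM SNP, which stimulates soluble guanylyl cyclase. The HEK293 cells expressing the GloSensor cGMP sensor had been preloaded with 2% reagent for 2 h and treated with compound.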
# [9] = target: T1, Tyrosine-protein phosphatase non-receptor type substrate 1 (Homo sapiens) + Leukocyte surface antigen CD47 (Homo sapiens); assay: CD47-SIRPalpha protein protein interaction - HTRF assay qHTS validation (AID 1347058; active means well fitted curve in the direction sought with a large enough effect in the signal ratio, not every such curve was filed as active; the % refers to the signal ratio;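 further: recombinant soluble extracellular CD47 with His tag and biotinylated SIRPalpha domains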)
# Method in brief: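 TR-FRET read (Ch1/Ch2 ratio) of soluble extracellular CD47 and Avi-biotinylated SIRPalpha domains in PBS pH 7.4 with 0.05% IGEPAL; 7-point compound titration. Sequential 30 min room-temperature steps; non-biotinylated SIRPalpha as control inhibitor.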
# [10] = qHTS assay to identify small molecule inhibitors of chordoma cells - UCH-2 (AID 1259356)
# [11] = qHTS profiling of the MIPE4 collection as inhibitors of Plasmodium falciparum (3D7) proliferation (AID 743344; call rule not given here); conditions: P. falciparum 3D7 in erythrocytes, SYBR Green DNA fluorescence, 72 h; at 28.5 µM (top of the series)
# Method in brief: (§1)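 Erythrocytes infected with P. falciparum (0.3% parasitemia, 2.5% hematocrit) incubated with compounds 72 h at 37 C, 5% CO2. Lysis with saponin/Triton buffer containing SYBR Green I, overnight at room temperature in the dark; DNA fluorescence (485/535 nm) normalised to 0.29 uM artemisinin and DMSO.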
# [12] = qHTS profiling of the MIPE4 collection as inhibitors of Plasmodium falciparum (DD2) proliferation (AID 743345; call rule not given here); conditions: P. falciparum Dd2 in erythrocytes, SYBR Green DNA, 72 h; at 28.5 µM (top of the series)
# Method in brief: as §1
# [13] = qHTS profiling of the MIPE4 collection as inhibitors of Plasmodium falciparum (DD2) proliferation (Rep 2) (AID 743346; call rule not given here); conditions: P. falciparum Dd2 in erythrocytes, SYBR Green DNA, 72 h; at 28.5 µM (top of the series)
# Method in brief: as §1
# [14] = qHTS profiling of the MIPE4 collection as inhibitors of Plasmodium falciparum (HB3) proliferation (AID 743347; call rule not given here); conditions: P. falciparum HB3 in erythrocytes, SYBR Green DNA, 72 h; at 28.5 µM (top of the series)
# Method in brief: as §1
SMILES,outcome [1],outcome [2],Potency [3],outcome [4],Potency [5],Potency [6],outcome [7],outcome [8],outcome [9],outcome [10],"parasite growth, % of DMSO control [11]","parasite growth remaining, % of DMSO control (lower = more inhibition) [12]","parasite growth, % of control (lower = inhibition) [13]","growth, % of control [14]"
Nc1cc(=O)[nH]c(N)n1,inactive,inactive,inactive,inactive,inactive,inactive,inactive,–,–,–,–,–,–,–
OCCN1CCN(CCCN2c3ccccc3Sc3ccc(Cl)cc32)CC1,inactive,inactive,–,inactive,16.5 µM (active),–,–,–,–,–,–,–,–,–
CNCC(O)c1ccc(O)c(O)c1 (configuration not stated),inactive,inactive,–,inactive,inactive,inactive,inactive,inactive,inactive,–,–,–,–,–
CN(C)CCCN1c2ccccc2CCc2ccccc21,inactive,inactive,9.2 µM (active),inactive,16.5 µM (active),inactive,inactive,inactive,inactive,–,–,–,–,–
CC(CN(C)C)CN1c2ccccc2CCc2ccccc21 (configuration not stated),inactive,inactive,–,inactive,–,inactive,inactive,inactive,inactive,inactive,–,–,–,–
CC1=C(CC(=O)O)c2cc(F)ccc2/C1=C\c1ccc(S(C)(=O)=O)cc1,inactive,inactive,inactive,inactive,inactive,inactive,inactive,inactive,–,–,–,–,–,–
Cc1c(O)cccc1C(=O)N[C@@H](CSc1ccccc1)[C@H](O)CN1C[C@H]2CCCC[C@H]2C[C@H]1C(=O)NC(C)(C)C,inactive,inactive,–,–,–,inactive,inactive,–,inactive,inactive,–,–,–,–
CC(CN1c2ccccc2Sc2ccccc21)N(C)C (configuration not stated),inactive,inactive,–,inactive,inactive,–,inactive,–,–,–,–,–,–,–
CC1=C(/C=C/C(C)=C/C=C/C(C)=C/C(=O)O)C(C)(C)CCC1,inactive,inactive,–,inactive,inactive,inactive,inactive,–,inactive,inactive,–,–,–,–
CC(=O)OCC(=O)[C@@]1(O)CC[C@H]2[C@@H]3CCC4=CC(=O)CC[C@]4(C)[C@H]3C(=O)C[C@@]21C,inactive,inactive,–,inactive,inactive,inactive,inactive,inactive,inactive,–,–,–,–,–
CSc1ccc2c(c1)N(CCC1CCCCN1C)c1ccccc1S2 (configuration not stated),inactive,inactive,18.4 µM (active),–,–,inactive,inactive,–,inactive,inactive,12.9%,10.4%,30.8%,4.65%
CC(C)(C(=O)O)c1ccc(C(O)CCCN2CCC(C(O)(c3ccccc3)c3ccccc3)CC2)cc1 (configuration not stated),inactive,inactive,inactive,–,–,inactive,–,–,–,–,–,–,–,–
CC[C@H]1CN2CCc3cc(OC)c(OC)cc3[C@@H]2C[C@@H]1C[C@H]1NCCc2cc(OC)c(OC)cc21,inactive,inactive,–,inactive,inactive,inactive,inactive,inactive,inactive,–,–,–,–,–
C[C@]12CC[C@@H]3c4ccc(O)cc4CC[C@H]3[C@@H]1CCC2=O,inactive,inactive,–,inactive,inactive,–,inactive,inactive,inactive,–,–,–,–,–
CCN(CC)CCOC(=O)C1(C2CCCCC2)CCCCC1,inactive,inactive,inactive,inactive,inactive,inactive,inactive,inactive,inactive,–,–,–,–,–
NC(N)=NCCC[C@H](N)C(=O)O,inactive,inactive,inactive,inactive,inactive,–,–,–,–,–,–,–,–,–
C[C@]12C[C@H](O)[C@H]3[C@@H](CCC4=CC(=O)CC[C@@]43C)[C@@H]1CC[C@@H]2C(=O)CO,inactive,inactive,–,inactive,inactive,inactive,inactive,inactive,inactive,–,–,–,–,–
CC/C=C(\C(=O)N[C@@H]1C(=O)N2C(C(=O)OCOC(=O)C(C)(C)C)=C(COC(N)=O)CS[C@H]12)c1csc(N)n1,inactive,inactive,inactive,–,–,inactive,–,–,–,–,–,–,–,–
